Test results reported in ChEMBL document CHEMBL1961873, “Compounds: GSK PKIS; Assays: Nanosyn kinase panel” (2012).

How the values were obtained:
[1] = molecular target: T1, Serine/threonine-protein kinase Nek9 (Homo sapiens) (UniProt Q8TD19); details: at 1 µM;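 further: each value is a mean percent inhibition of NEK9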
T1 sequence (whole entry): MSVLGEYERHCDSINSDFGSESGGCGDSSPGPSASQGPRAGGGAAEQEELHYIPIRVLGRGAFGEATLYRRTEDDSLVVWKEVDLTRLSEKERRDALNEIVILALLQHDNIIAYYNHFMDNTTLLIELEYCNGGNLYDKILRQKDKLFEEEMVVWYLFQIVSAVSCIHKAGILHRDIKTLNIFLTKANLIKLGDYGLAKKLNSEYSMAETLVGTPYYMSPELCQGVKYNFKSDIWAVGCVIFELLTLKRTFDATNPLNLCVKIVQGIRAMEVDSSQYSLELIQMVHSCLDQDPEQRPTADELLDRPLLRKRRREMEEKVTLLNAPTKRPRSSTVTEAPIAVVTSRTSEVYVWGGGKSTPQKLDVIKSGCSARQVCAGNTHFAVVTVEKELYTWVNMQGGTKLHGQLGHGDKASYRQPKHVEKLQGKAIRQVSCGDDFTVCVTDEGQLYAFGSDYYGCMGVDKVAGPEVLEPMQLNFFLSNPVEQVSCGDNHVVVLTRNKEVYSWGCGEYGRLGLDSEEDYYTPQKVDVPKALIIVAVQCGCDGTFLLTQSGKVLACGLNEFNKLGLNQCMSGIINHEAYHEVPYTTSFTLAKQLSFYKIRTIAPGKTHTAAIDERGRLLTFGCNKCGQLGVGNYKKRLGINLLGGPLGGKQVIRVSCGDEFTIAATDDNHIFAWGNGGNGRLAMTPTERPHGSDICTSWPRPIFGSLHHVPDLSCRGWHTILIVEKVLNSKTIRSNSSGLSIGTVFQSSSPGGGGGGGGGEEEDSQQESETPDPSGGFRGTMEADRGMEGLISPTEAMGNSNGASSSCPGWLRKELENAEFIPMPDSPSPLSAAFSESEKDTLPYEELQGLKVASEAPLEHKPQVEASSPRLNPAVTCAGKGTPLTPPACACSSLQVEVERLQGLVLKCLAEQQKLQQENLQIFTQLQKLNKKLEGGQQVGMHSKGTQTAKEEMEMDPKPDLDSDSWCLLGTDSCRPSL

[2] = molecular target: Serine/threonine-protein kinase PLK1 (Homo sapiens) (UniProt P53350); details: at 0.1 µM
[3] = molecular target: Serine/threonine-protein kinase PLK1 (Homo sapiens) (UniProt P53350); details: at 1 µM
[4] = molecular target: T2, Dual specificity protein kinase TTK (Homo sapiens) (UniProt P33981); details: at 0.1 µM
T2 sequence (whole entry): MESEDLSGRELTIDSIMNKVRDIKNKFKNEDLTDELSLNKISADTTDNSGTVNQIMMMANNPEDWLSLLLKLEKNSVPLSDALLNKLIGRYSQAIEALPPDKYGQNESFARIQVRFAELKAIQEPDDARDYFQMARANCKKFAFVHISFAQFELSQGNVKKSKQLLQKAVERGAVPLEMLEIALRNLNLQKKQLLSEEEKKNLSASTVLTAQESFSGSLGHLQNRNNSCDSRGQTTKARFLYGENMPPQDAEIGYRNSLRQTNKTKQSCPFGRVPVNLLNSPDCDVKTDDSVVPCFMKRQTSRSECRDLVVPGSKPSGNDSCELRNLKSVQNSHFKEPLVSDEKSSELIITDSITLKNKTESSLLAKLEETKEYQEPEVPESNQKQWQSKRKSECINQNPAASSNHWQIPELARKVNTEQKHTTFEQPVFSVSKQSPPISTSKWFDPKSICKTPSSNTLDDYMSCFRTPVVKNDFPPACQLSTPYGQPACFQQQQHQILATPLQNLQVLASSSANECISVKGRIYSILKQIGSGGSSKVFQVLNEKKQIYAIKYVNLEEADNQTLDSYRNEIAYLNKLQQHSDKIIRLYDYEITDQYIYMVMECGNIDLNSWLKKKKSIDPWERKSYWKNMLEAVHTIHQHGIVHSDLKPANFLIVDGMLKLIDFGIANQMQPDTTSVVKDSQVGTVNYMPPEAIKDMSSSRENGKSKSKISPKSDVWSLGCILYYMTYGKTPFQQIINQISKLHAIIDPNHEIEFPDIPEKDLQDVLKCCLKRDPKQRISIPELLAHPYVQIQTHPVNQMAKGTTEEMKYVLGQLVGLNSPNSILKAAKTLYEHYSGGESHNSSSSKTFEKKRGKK

[5] = test system: T3, Receptor-type tyrosine-protein kinase FLT3 (Homo sapiens), P36888 [D835Y]; details: at 1 µM
T3 sequence (whole entry): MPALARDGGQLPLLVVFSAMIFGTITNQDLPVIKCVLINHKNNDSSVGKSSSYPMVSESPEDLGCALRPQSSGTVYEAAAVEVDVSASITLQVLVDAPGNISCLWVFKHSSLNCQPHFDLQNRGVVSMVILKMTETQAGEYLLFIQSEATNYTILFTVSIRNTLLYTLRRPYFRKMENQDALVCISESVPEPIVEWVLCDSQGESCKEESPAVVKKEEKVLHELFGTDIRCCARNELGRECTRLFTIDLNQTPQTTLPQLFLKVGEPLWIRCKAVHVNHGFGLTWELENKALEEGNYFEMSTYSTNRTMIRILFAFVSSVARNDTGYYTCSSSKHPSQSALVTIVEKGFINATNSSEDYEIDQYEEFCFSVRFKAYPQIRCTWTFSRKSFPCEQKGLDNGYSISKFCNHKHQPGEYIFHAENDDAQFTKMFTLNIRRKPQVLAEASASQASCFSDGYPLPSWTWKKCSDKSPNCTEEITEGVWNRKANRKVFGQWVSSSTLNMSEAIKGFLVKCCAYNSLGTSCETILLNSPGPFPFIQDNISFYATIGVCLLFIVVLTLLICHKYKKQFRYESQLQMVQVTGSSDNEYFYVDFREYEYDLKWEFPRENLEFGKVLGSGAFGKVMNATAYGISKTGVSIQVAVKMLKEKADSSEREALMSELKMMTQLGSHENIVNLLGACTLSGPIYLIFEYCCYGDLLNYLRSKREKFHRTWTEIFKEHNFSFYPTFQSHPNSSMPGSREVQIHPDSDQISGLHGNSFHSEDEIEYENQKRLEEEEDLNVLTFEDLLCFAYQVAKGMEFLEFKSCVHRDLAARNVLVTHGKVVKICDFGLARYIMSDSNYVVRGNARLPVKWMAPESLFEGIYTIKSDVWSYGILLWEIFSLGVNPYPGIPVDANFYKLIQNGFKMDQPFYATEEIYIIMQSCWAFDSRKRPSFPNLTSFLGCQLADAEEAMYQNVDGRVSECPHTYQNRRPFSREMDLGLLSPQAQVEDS

[6] = molecular target: Vascular endothelial growth factor receptor 3 (Homo sapiens) (UniProt P35916); details: at 0.1 µM
[7] = molecular target: Vascular endothelial growth factor receptor 3 (Homo sapiens) (UniProt P35916); details: at 1 µM
[8] = molecular target: Macrophage colony-stimulating factor 1 receptor (Homo sapiens) (UniProt P07333); details: at 0.1 µM
[9] = molecular target: Macrophage colony-stimulating factor 1 receptor (Homo sapiens) (UniProt P07333); details: at 1 µM
[10] = molecular target: Tyrosine-protein kinase Fyn (Homo sapiens) (UniProt P06241); details: at 0.1 µM
[11] = molecular target: Tyrosine-protein kinase Fyn (Homo sapiens) (UniProt P06241); details: at 1 µM
[12] = molecular target: Tyrosine-protein kinase HCK (Homo sapiens) (UniProt P08631); details: at 0.1 µM
[13] = molecular target: Tyrosine-protein kinase HCK (Homo sapiens) (UniProt P08631); details: at 1 µM
[14] = molecular target: Insulin-like growth factor 1 receptor (Homo sapiens) (UniProt P08069); details: at 0.1 µM
[15] = molecular target: Insulin-like growth factor 1 receptor (Homo sapiens) (UniProt P08069); details: at 1 µM
[16] = molecular target: Insulin receptor (Homo sapiens) (UniProt P06213); details: at 0.1 µM
[17] = molecular target: Insulin receptor (Homo sapiens) (UniProt P06213); details: at 1 µM
[18] = molecular target: Insulin receptor-related protein (Homo sapiens) (UniProt P14616); details: at 0.1 µM
[19] = molecular target: Insulin receptor-related protein (Homo sapiens) (UniProt P14616); details: at 1 µM
[20] = molecular target: T4, Tyrosine-protein kinase ITK/TSK (Homo sapiens) (UniProt Q08881); details: at 0.1 µM;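 further: mean percent inhibition of ITK from the GSK PKIS screen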
T4 sequence (whole entry): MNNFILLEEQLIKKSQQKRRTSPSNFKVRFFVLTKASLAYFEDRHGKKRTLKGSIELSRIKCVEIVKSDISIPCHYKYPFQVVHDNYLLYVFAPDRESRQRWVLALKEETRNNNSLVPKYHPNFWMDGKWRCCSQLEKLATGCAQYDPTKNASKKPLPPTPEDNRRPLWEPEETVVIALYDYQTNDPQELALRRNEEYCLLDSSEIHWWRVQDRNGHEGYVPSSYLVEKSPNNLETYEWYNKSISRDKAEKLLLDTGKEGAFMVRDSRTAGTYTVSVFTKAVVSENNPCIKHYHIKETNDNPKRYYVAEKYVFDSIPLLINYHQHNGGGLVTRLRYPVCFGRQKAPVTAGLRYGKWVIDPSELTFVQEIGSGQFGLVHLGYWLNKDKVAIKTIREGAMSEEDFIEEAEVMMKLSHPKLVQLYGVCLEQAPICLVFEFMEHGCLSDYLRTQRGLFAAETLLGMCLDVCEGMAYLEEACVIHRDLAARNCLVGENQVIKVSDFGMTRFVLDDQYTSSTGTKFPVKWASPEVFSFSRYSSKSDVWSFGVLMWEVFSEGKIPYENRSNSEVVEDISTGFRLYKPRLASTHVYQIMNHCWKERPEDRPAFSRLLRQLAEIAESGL

Chain of Insulin receptor (Homo sapiens) (P06213 28-758 limits assumed): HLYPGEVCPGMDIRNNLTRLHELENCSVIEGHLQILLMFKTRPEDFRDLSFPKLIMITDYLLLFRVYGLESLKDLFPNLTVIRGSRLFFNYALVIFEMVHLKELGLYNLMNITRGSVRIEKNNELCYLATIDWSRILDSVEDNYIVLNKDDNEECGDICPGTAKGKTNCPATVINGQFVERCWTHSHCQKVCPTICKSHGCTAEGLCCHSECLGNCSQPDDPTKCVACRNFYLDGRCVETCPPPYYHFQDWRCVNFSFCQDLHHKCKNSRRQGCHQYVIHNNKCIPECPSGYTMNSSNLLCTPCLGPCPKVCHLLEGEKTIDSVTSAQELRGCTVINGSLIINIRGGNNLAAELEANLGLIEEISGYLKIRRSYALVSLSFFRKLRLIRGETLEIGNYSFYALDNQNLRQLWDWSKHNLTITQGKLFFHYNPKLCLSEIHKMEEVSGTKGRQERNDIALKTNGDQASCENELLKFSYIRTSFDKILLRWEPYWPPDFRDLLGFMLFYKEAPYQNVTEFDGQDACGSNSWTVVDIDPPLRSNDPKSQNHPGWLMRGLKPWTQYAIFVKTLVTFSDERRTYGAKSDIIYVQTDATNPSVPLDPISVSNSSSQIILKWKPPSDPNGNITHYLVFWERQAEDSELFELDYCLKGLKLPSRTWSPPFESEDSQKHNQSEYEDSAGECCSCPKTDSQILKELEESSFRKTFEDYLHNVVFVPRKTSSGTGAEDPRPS
Chain of Insulin receptor (Homo sapiens) (P06213 763-1382 limits assumed): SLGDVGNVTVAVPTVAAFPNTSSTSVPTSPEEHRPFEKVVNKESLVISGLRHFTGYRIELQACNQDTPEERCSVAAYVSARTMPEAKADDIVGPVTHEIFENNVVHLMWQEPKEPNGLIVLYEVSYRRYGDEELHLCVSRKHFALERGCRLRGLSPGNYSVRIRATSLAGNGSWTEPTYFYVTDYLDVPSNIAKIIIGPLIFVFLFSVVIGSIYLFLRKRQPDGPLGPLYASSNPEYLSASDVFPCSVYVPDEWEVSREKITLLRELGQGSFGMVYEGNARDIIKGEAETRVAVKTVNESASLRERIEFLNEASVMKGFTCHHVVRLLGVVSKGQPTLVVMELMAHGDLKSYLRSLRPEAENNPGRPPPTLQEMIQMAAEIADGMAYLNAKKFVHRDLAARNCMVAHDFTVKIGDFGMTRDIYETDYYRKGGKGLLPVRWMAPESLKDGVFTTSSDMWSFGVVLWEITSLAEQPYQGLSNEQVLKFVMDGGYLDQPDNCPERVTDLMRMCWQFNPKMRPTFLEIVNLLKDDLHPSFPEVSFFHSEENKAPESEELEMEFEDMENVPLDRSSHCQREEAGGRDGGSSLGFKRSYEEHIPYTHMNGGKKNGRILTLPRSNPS
Chain of Macrophage colony-stimulating factor 1 receptor (Homo sapiens) (P07333 whole entry): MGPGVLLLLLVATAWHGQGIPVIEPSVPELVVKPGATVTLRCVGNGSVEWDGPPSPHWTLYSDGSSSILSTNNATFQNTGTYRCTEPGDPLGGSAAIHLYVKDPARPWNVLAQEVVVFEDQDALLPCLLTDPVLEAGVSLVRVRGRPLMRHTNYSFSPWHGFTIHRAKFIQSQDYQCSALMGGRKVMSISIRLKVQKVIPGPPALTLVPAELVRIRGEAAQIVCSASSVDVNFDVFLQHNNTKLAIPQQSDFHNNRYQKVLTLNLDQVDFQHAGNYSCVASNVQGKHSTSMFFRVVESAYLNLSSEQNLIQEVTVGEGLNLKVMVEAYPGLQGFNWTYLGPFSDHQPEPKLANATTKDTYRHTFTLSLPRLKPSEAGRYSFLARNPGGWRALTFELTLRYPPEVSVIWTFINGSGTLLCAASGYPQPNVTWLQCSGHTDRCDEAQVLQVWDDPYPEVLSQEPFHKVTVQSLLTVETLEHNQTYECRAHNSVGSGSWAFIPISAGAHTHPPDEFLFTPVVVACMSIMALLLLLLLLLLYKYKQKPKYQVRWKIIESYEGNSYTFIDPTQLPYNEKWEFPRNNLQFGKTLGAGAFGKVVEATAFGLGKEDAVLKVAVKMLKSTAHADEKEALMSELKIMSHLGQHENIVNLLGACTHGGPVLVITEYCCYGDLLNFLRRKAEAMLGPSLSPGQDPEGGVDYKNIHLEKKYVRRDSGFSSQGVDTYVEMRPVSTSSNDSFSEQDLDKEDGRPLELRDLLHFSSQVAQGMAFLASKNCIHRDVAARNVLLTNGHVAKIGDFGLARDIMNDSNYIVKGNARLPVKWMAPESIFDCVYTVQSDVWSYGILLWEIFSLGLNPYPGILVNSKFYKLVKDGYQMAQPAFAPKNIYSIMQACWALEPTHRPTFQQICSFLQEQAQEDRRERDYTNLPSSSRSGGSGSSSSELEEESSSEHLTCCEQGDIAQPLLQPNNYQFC
Chain of Serine/threonine-protein kinase PLK1 (Homo sapiens) (P53350 whole entry): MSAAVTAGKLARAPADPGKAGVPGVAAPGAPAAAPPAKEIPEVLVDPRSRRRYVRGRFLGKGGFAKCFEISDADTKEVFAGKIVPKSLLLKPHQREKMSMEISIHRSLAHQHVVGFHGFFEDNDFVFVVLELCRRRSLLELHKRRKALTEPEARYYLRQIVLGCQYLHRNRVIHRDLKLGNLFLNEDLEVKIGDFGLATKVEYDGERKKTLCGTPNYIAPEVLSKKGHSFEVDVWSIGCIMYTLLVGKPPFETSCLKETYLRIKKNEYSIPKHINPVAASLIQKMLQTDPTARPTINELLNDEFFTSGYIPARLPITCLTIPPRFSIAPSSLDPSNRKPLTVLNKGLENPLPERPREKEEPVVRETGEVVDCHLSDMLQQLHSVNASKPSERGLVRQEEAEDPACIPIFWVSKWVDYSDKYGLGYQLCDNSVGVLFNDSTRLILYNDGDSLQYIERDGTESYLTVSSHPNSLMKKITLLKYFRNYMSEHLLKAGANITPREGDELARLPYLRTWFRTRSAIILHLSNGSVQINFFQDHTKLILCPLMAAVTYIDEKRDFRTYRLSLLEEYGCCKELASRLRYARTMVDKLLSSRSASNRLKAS
Chain of Insulin-like growth factor 1 receptor (Homo sapiens) (P08069 31-736 limits assumed): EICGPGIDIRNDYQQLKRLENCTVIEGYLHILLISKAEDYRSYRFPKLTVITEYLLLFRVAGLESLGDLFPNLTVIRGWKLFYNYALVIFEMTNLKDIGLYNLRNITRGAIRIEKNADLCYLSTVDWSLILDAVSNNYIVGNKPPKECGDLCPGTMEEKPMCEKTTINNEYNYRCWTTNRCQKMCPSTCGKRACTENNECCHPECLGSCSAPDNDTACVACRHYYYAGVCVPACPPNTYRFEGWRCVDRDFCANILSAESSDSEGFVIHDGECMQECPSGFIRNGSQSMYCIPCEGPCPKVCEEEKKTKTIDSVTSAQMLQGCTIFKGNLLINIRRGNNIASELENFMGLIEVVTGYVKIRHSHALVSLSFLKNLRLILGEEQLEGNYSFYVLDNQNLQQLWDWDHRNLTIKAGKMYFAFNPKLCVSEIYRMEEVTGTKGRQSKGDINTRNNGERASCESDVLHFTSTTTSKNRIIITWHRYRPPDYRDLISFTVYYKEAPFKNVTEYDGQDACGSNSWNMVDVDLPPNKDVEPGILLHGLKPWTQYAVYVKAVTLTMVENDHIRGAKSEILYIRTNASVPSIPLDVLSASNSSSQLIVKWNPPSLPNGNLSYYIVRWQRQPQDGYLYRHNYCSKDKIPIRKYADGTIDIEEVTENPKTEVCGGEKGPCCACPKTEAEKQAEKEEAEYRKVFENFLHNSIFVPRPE
Chain of Insulin-like growth factor 1 receptor (Homo sapiens) (P08069 741-1367 limits assumed): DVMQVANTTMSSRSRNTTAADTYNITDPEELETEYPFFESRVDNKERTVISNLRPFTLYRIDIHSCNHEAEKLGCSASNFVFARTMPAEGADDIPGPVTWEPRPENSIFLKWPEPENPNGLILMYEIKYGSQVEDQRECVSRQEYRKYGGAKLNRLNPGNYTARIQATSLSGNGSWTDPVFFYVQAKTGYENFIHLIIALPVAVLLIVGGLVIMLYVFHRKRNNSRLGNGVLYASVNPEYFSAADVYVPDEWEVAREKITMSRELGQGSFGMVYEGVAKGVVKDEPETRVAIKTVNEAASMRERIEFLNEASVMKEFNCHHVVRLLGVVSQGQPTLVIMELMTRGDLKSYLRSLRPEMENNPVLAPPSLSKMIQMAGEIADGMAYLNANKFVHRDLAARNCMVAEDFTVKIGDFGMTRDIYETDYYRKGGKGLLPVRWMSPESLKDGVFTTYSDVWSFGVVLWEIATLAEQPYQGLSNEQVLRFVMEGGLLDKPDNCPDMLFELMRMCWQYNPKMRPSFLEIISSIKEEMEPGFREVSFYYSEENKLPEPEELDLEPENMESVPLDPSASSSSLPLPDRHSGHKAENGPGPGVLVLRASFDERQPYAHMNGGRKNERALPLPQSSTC
Chain of Tyrosine-protein kinase HCK (Homo sapiens) (P08631 2-526 limits assumed): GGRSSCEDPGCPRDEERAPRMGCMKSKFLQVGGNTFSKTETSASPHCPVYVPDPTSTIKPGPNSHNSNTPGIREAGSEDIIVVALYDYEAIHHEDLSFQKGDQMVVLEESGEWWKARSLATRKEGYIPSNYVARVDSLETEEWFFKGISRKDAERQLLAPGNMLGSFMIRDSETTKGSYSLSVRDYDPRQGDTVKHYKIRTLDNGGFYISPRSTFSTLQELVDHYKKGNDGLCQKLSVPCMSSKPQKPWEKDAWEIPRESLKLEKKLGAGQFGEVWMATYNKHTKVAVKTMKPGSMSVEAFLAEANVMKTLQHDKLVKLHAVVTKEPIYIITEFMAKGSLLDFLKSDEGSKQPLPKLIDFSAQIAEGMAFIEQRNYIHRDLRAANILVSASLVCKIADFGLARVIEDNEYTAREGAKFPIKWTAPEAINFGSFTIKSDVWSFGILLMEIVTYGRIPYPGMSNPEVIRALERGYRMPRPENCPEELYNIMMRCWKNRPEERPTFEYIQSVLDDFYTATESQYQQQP

NC(=O)c1cc(-c2ccncc2)cc(-c2ccccc2)c1N
inhibition [1]: 3.74%
inhibition [2]: 4.45%
inhibition [3]: 5.13%
inhibition [4]: 8.7%
inhibition [5]: 2.51%
inhibition [6]: 2.14%
inhibition [7]: 6.17%
inhibition [8]: 22.8%
inhibition [9]: 64.8%
inhibition [10]: 6.39%
inhibition [11]: 37.6%
inhibition [12]: 12.1%
inhibition [13]: 43.7%
inhibition [14]: 5.73%
inhibition [15]: 5.9%
inhibition [16]: 6.28%
inhibition [17]: 6.25%
inhibition [18]: 2.11%
inhibition [19]: 1.56%
inhibition [20]: 1.61%

N#Cc1ccc(Oc2nccc(-c3c(-c4ccc(F)cc4)ncn3C3CCNCC3)n2)cc1
inhibition [1]: 9.35%
inhibition [2]: 4.8%
inhibition [3]: 4.75%
inhibition [4]: 8.02%
inhibition [5]: 4.07%
inhibition [6]: -3.29%
inhibition [7]: -0.83%
inhibition [8]: 0.11%
inhibition [9]: 9.12%
inhibition [10]: -0.87%
inhibition [11]: 3.01%
inhibition [12]: 5.66%
inhibition [13]: 5.1%
inhibition [14]: -0.43%
inhibition [15]: 0.96%
inhibition [16]: 3.29%
inhibition [17]: 3.86%
inhibition [18]: 3.14%
inhibition [19]: 4.24%
inhibition [20]: -0.47%

Cc1ccc(C(=O)NC2CCC2)cc1-c1ccc(C(=O)NCC2CC2)cc1
inhibition [1]: 5.58%
inhibition [2]: 4.95%
inhibition [3]: 2.15%
inhibition [4]: 4.58%
inhibition [5]: 8.02%
inhibition [6]: 1.24%
inhibition [7]: 1%
inhibition [8]: -2.9%
inhibition [9]: 4.65%
inhibition [10]: 0.98%
inhibition [11]: 2.7%
inhibition [12]: 4.64%
inhibition [13]: 6.65%
inhibition [14]: 2.06%
inhibition [15]: 3.83%
inhibition [16]: 4.44%
inhibition [17]: 5.62%
inhibition [18]: 0.92%
inhibition [19]: 1.77%
inhibition [20]: 2.02%

CCc1ccc(Oc2nccc(-c3c(-c4ccc(F)cc4)ncn3C3CCNCC3)n2)cc1
inhibition [1]: -3%
inhibition [2]: 4.18%
inhibition [3]: 6.93%
inhibition [4]: 5.58%
inhibition [5]: 7.51%
inhibition [6]: 6.35%
inhibition [7]: 4.74%
inhibition [8]: 1.36%
inhibition [9]: 6.16%
inhibition [10]: 1.83%
inhibition [11]: 7.59%
inhibition [12]: 4.84%
inhibition [13]: 8.91%
inhibition [14]: 5.24%
inhibition [15]: 3.51%
inhibition [16]: 5.54%
inhibition [17]: 3.85%
inhibition [18]: 2.18%
inhibition [19]: 3.43%
inhibition [20]: 2.08%

COc1cc(Nc2ncc(-c3ccccc3)o2)cc(OC)c1OC
inhibition [1]: 8.49%
inhibition [2]: -0.55%
inhibition [3]: 2.1%
inhibition [4]: 5.82%
inhibition [5]: 63.1%
inhibition [6]: 7.69%
inhibition [7]: 36.7%
inhibition [8]: 20.1%
inhibition [9]: 57.6%
inhibition [10]: 6.4%
inhibition [11]: 37.5%
inhibition [12]: 3.3%
inhibition [13]: 31.2%
inhibition [14]: 1.91%
inhibition [15]: 2.07%
inhibition [16]: 4.48%
inhibition [17]: -0.22%
inhibition [18]: -2.58%
inhibition [19]: -1.95%
inhibition [20]: -0.21%

COC(=O)Nc1nc2ccc(Sc3ccc(NC(=O)Nc4cc(C(F)(F)F)ccc4F)cc3)cc2[nH]1
inhibition [1]: -0.45%
inhibition [2]: -0.3%
inhibition [3]: 0.84%
inhibition [4]: 1.23%
inhibition [5]: 6.34%
inhibition [6]: 14.8%
inhibition [7]: 21.7%
inhibition [8]: 0.81%
inhibition [9]: 3.42%
inhibition [10]: -1.41%
inhibition [11]: 3.27%
inhibition [12]: 39.5%
inhibition [13]: 14.4%
inhibition [14]: 10.6%
inhibition [15]: 6.91%
inhibition [16]: 2.28%
inhibition [17]: -0.75%
inhibition [18]: 1.45%
inhibition [19]: -0.55%
inhibition [20]: 0.19%

O=C(Nc1n[nH]c2nc(-c3ccco3)ccc12)C1CC1
inhibition [1]: -0.33%
inhibition [2]: 1.81%
inhibition [3]: 0.82%
inhibition [4]: 1.09%
inhibition [5]: 3.83%
inhibition [6]: -1.89%
inhibition [7]: 2.09%
inhibition [8]: -1.01%
inhibition [9]: 2.62%
inhibition [10]: 1.1%
inhibition [11]: 1.67%
inhibition [12]: 3.22%
inhibition [13]: 7.96%
inhibition [14]: 1.21%
inhibition [15]: 2.33%
inhibition [16]: -3.11%
inhibition [17]: 0.45%
inhibition [18]: 1.25%
inhibition [19]: 0.79%
inhibition [20]: 1.08%
